Where “and” joins values, the source holds several entries; their conditions need not be identical. Equal values may be shown once. About 2,000 (36%) of roughly 5,500 compounds were called active. Roughly 18% stayed inconclusive and do not appear here. Rule as the data show it: active = normalized growth mostly below about 0.91 (no sharp cut-off); inconclusive = no clear call, values can overlap the other calls; inactive = mostly above about 0.92. Some of the results follow.
Experiment: chemical genetic growth profiling, strain panel (AID 1159580);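 also: tested at 20 µM; growth read once vehicle control cultures reached saturation at 30 °C; 1 = growth at the plate median or of vehicle wells; lower values mean less growth of the strain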
Settings: S. cerevisiae deletion strains, growth OD

Measured: normalized growth

CCCCCCCCCCCCC[N+](C)(C)Cc1ccccc1
active: locus YAL013W, strain DEP1, hits give low values 0.0555 | locus YAL021C, strain ccr4, hits give low values 0.0637 | locus YAL026C, strain drs2, hits give low values 0.0609 | locus YAL030W, strain snc1, hits give low values 0.0556 | locus YBL061C, strain skt5, hits give low values 0.0585 | locus YBR009C, strain hhf1, hits give low values 0.0639 | locus YBR021W, strain FUR4, hits give low values 0.0876 | locus YBR023C, strain chs3, hits give low values 0.0617 | locus YBR171W, strain sec66, hits give low values 0.0746 | locus YBR229C, strain ROT2, hits give low values 0.0463 | locus YBR231C, strain swc5, hits give low values 0.0605 | locus YBR279W, strain paf1, hits give low values 0.0571 | locus YCL011C, strain gbp2, hits give low values 0.0555 | locus YCL016C, strain dcc1, hits give low values 0.0666 | locus YCL029C, strain bik1, hits give low values 0.0604 | locus YCL069W, strain vba3, hits give low values 0.0638 | locus YCR088W, strain abp1, hits give low values 0.059 | locus YDL005C, strain med2, hits give low values 0.073 | locus YDL035C, strain GPR1, hits give low values 0.0501 | locus YDL040C, strain nat1, hits give low values 0.0568 | locus YDL074C, strain BRE1, hits give low values 0.078 | locus YDL101C, strain DUN1, hits give low values 0.0549 | locus YDL134C, strain PPH21, hits give low values 0.0476 | locus YDL185W, strain tfp1, hits give low values 0.0592 | locus YDL192W, strain arf1, hits give low values 0.0605 | locus YDR001C, strain nth1, hits give low values 0.0567 | locus YDR069C, strain doa4, hits give low values 0.0672 | locus YDR101C, strain arx1, hits give low values 0.0615 | locus YDR137W, strain rgp1, hits give low values 0.12 | locus YDR159W, strain sac3, hits give low values 0.0884 | locus YDR162C, strain NBP2, hits give low values 0.0468 | locus YDR195W, strain ref2 0.118 | locus YDR297W, strain sur2, hits give low values 0.0581 | locus YDR318W, strain mcm21, hits give low values 0.063 | locus YDR334W, strain swr1, hits give low values 0.0601 | locus YDR335W, strain msn5, hits give low values 0.0563 | locus YDR388W, hits give low values 0.0567 | locus YDR392W, strain spt3, hits give low values 0.0701 | locus YDR502C, strain sam2, hits give low values 0.0651 | locus YEL003W, strain gim4, hits give low values 0.0517 | locus YEL037C, strain rad23, hits give low values 0.0542 | locus YEL061C, strain CIN8 (second series), hits give low values 0.0587 | locus YEL061C, strain CIN8, hits give low values 0.0483 | locus YER015W, strain faa2, hits give low values 0.0622 | locus YER016W, strain bim1, hits give low values 0.063 | locus YER110C, hits give low values 0.0733 | locus YER111C, strain swi4, hits give low values 0.0674 | locus YER155C, strain BEM2 (second series), hits give low values 0.0862 | locus YER155C, strain BEM2, hits give low values 0.0618 | locus YER167W, strain BCK2, hits give low values 0.0502 | locus YFR010W, strain ubp6, hits give low values 0.0662 | locus YGL078C, strain dbp3, hits give low values 0.0681 | locus YGL086W, strain mad1, hits give low values 0.0582 | locus YGL167C, strain pmr1, hits give low values 0.0698 | locus YGL173C, strain kem1, hits give low values 0.0657 | locus YGL227W, strain vid30, hits give low values 0.0603 | locus YGL240W, strain doc1, hits give low values 0.0764 | locus YGL248W, strain PDE1, hits give low values 0.0462 | locus YGL253W, strain hxk2, hits give low values 0.0524 | locus YGR078C, strain PAC10, hits give low values 0.0524 | locus YGR135W, strain pre9, hits give low values 0.0647 | locus YGR229C, strain SMI1, hits give low values 0.0592 | locus YGR252W, strain gcn5, hits give low values 0.206 | locus YHR013C, strain ard1, hits give low values 0.102 | locus YHR027C, strain rpn1, hits give low values 0.0626 | locus YHR030C, strain SLT2, hits give low values 0.0492 and 0.104 | locus YHR079C, strain IRE1 (second series), hits give low values 0.0567 | locus YHR079C, strain IRE1, hits give low values 0.111 | locus YHR094C, strain hxt1, hits give low values 0.058 | locus YHR129C, strain ARP1, hits give low values 0.0544 | locus YHR142W, strain chs7, hits give low values 0.0737 | locus YHR200W, strain rpn10, hits give low values 0.0601 | locus YIL066C, strain RNR3, hits give low values 0.0508 | locus YIL073C, strain SPO22, hits give low values 0.129 | locus YIL125W, strain kgd1, hits give low values 0.0665 | locus YIR030C, strain dcg1, hits give low values 0.0594 | locus YJL092W, strain hpr5, hits give low values 0.0601 | locus YJL095W, strain BCK1 (second series), hits give low values 0.0575 | locus YJL095W, strain BCK1, hits give low values 0.0546 and 0.0934 | locus YJL115W, strain asf1, hits give low values 0.0698 | locus YJL129C, strain trk1, hits give low values 0.0815 | locus YJL134W, strain LCB3, hits give low values 0.0471 | locus YJL154C, strain vps35, hits give low values 0.0584 | locus YJL164C, strain tpk1, hits give low values 0.0596 | locus YJL166W, strain qcr8, hits give low values 0.0642 | locus YJL168C, strain set2, hits give low values 0.0571 | locus YJL187C, strain SWE1 (second series), hits give low values 0.0466 | locus YJR043C, strain POL32, hits give low values 0.0593 | locus YJR066W, strain TOR1, hits give low values -0.000757

— PubChem BioAssay AID1159580 (chemical genetic matrix, 2015)
